Assay results published in the supplement of paper PMC8047044.
Several values for one entry are separate records, joined by “and”; a condition that tells them apart may be missing. Identical values can stand only once. Counter-ions that a name gives are not always drawn.

system: Neuro-2a; assay: neurite formation score, plate-normalized to DMSO control mean 5.04 (score (0-8 scale)); higher = more or longer neurites; conditions: 1 µM
Method: (§1)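 Neuro-2a mouse neuroblastoma cells in PLL-coated 96-well plates were pre-treated for 1 h in DMEM(+) with each kinase inhibitor at 1 µM, then switched to serum-free DMEM(-) with inhibitor to induce neurite outgrowth and fixed about 2-3 h later. Three blinded observers scored neurite formation from 0 (no neurites) to 8 (long neurites on almost all cells).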

Compound | neurite formation score
O=C1NC(=O)C(c2ccccc2[N+](=O)[O-])=C1Nc1ccc(O)c(Cl)c1 | 3.9
CN(c1ncccc1CNc1nc(Nc2ccc3c(c2)CC(=O)N3)ncc1C(F)(F)F)S(C)(=O)=O | 1.57 and 4.24
O=c1ncn2nc(Sc3ccc(F)cc3F)ccc2c1-c1c(Cl)cccc1Cl | 4.29
FC(F)(F)c1ccc(CNc2ccc(Cc3c[nH]c4ncccc34)cn2)cc1 | 3.54
CN(C)Cc1cccc(N=C(c2ccccc2)c2c(O)[nH]c3cc(C(N)=O)ccc23)c1 | 4.24
O=C(Nc1c[nH]nc1-c1nc2ccc(CN3CCOCC3)cc2[nH]1)NC1CC1 | 4.02
C=CC(=O)N1CCC[C@@H](n2nc(-c3ccc(Oc4ccccc4)cc3)c3c(N)ncnc32)C1 | 3.24
Cc1cc(N2CCOCC2)cc2[nH]c(-c3c(NC[C@@H](O)c4cccc(Cl)c4)cc[nH]c3=O)nc12 | 3.57
CCn1c(N)c(C(=O)NC)c(=O)c2ccc(C#CC(C)(O)COC)nc21 (stereo not given) | 4.54
NC1(Cc2ccc(Cl)cc2)CCN(c2ncnc3[nH]ccc23)CC1 | 5.63
O=C(NCCO)c1cccc(-c2cc(Nc3ccc(OC(F)(F)F)cc3)ncn2)c1 | 5.63
Nc1ncnc2c1c(-c1cccc(OCc3ccccc3)c1)cn2C1CC(CN2CCC2)C1 (stereo not given) | 3.24
COc1cc(C(=O)N2CCC(N3CCN(C)CC3)CC2)ccc1Nc1ncc2c(n1)N(C)c1ccccc1C(=O)N2C | 4.36
CC(C)(C#N)c1ccc(N2C(=O)OCc3cnc4ccc(-c5cnc6ccccc6c5)cc4c32)cc1 | 3.63
Cn1cc(/C=C2\C(=O)Nc3cccnc32)c2ccccc21 | 4.54
O=[N+]([O-])c1ccc(-c2nc(-c3ccc(F)cc3)c(-c3ccncc3)[nH]2)cc1 | 3.96
CN1CCN(Cc2ccc(-c3cnc4[nH]cc(-c5ccc6[nH]ccc6c5)c4c3)cc2)CC1 | 4.54
C=CC(=O)Nc1cccc(Nc2nc(Nc3ccc(OCCOC)cc3)ncc2F)c1 | 4.91
O=C1Nc2ccc(I)cc2/C1=C/c1cc(Br)c(O)c(Br)c1 | 3.29

Compound | neurite formation score
COc1cc(C(=O)NC2CCN(C)CC2)ccc1Nc1ncc2c(n1)N(C1CCCC1)CC(F)(F)C(=O)N2C | 4.29
S=C(NCc1ccc2c(c1)OCO2)N1CCN(c2ncnc3c2oc2ccccc23)CC1 [Amuvatinib (MP-470, HPK 56)] | 4.69
Cc1c(NC(=O)OC[C@@H]2COCCN2)cn2ncnc(Nc3ccc4c(cnn4Cc4cccc(F)c4)c3)c12 | 2.91
O=C(Nc1ccc(CN2CCOCC2)cc1)c1ccc(-c2cccc(Cl)c2)o1 | 4.9
COc1cc(Nc2ncc(F)c(Nc3ccc4c(n3)NC(=O)C(C)(C)O4)n2)cc(OC)c1OC [R406 (free base)] | 3.9
Oc1ccc(Nc2nc(-c3ccc(Cl)cc3)cs2)cc1 | 4.21
N#Cc1ccc2[nH]c(O)c(-c3ccc(CN4CCOCC4)cn3)c2c1 | 4.54
CC1(COc2ccc3c(c2)ncn3-c2ccc3cccc(N4CCC(N)CC4)c3n2)COC1 | 3.57
COc1c(C)c(C(=O)c2ccc(N)c(C(=O)O)c2)n2ccccc12 | 4.96
O=S(=O)(c1cccc2c(O)nccc12)N1CCCNCC1 [Hydroxyfasudil hydrochloride] | 3.8
CC[C@@H]1C(=O)N(C)c2cnc(Nc3ccc(C(=O)NC4CCN(C)CC4)cc3OC)nc2N1C1CCCC1 | 5.02
CNC(=O)c1ccc(-c2cnc3ncc(Cc4ccc5ncccc5c4)n3n2)cc1F | 5.14
Cc1cc(O)c2c(c1)C(=O)c1cccc(O)c1C2=O [Chrysophanol] | 4.8
Cc1ccc2nc(NCCN)c3ncc(C)n3c2c1 | 4.47 and 4.14
C[C@@H]1COCCN1c1cc(C2(S(C)(=O)=O)CC2)nc(-c2cccc3[nH]ccc23)n1 | 4.57
CC(=O)Nc1cccc(-n2c(=O)n(C3CC3)c(=O)c3c(Nc4ccc(I)cc4F)n(C)c(=O)c(C)c32)c1 [Trametinib DMSO solvate] | 5.02
c1cc(-c2cnn3cc(-c4ccc(OCCN5CCCCC5)cc4)cnc23)ccn1 [Dorsomorphin 2HCl] | 4.96
CCN(CC)CCCCNc1ncc2cc(-c3cc(OC)cc(OC)c3)c(NC(=O)NC(C)(C)C)nc2n1 | 4.24

system: Neuro-2a; assay: as above; conditions: 0.1 µM
Method: as §1, with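 “at 0.1” for “at 1”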

Compound | neurite formation score
FC(F)(F)c1ccc(CNc2ccc(Cc3c[nH]c4ncccc34)cn2)cc1 | 5.08
CN(C)Cc1cccc(N=C(c2ccccc2)c2c(O)[nH]c3cc(C(N)=O)ccc23)c1 | 4.54
C=CC(=O)N1CCC[C@@H](n2nc(-c3ccc(Oc4ccccc4)cc3)c3c(N)ncnc32)C1 | 4.38
Cc1cc(N2CCOCC2)cc2[nH]c(-c3c(NC[C@@H](O)c4cccc(Cl)c4)cc[nH]c3=O)nc12 | 4.71
CCn1c(N)c(C(=O)NC)c(=O)c2ccc(C#CC(C)(O)COC)nc21 (stereo not given) | 4.42
COc1cc(C(=O)N2CCC(N3CCN(C)CC3)CC2)ccc1Nc1ncc2c(n1)N(C)c1ccccc1C(=O)N2C | 4.92
CN1CCN(Cc2ccc(-c3cnc4[nH]cc(-c5ccc6[nH]ccc6c5)c4c3)cc2)CC1 | 4.42
C=CC(=O)Nc1cccc(Nc2nc(Nc3ccc(OCCOC)cc3)ncc2F)c1 | 4.71
S=C(NCc1ccc2c(c1)OCO2)N1CCN(c2ncnc3c2oc2ccccc23)CC1 [Amuvatinib (MP-470, HPK 56)] | 4.92
O=S(=O)(c1cccc2c(O)nccc12)N1CCCNCC1 [Hydroxyfasudil hydrochloride] | 2.09
CNC(=O)c1ccc(-c2cnc3ncc(Cc4ccc5ncccc5c4)n3n2)cc1F | 4.09
Cc1cc(O)c2c(c1)C(=O)c1cccc(O)c1C2=O [Chrysophanol] | 4.76
c1cc(-c2cnn3cc(-c4ccc(OCCN5CCCCC5)cc4)cnc23)ccn1 [Dorsomorphin 2HCl] | 3.92
